Unmarked numbers belong to inactive results.
The targets below were run with C#CCNC(=O)CCSSCCC(=O)NCCc1ccc(C=O)c(C=O)c1 (assay: lysine labeling ratio R10:1 (500 µM / 50 µM probe), SILAC-ABPP in living cells; higher = lower intrinsic lysine reactivity toward the probe, active = 2 or less). Details: HeLa; probe concentrations 500 vs 50 µM.
In short: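 In PBS at room temperature, living HeLa cells grown with SILAC light or heavy labels were treated with 50 µM or 500 µM of an alkyne-tagged, disulfide-linked lysine probe, with label swaps in both directions. Analysis was by LC-MS/MS on a TIMS-TOF Pro after click to biotin-azide, neutravidin capture and DTT release. For each lysine, R is the median across forward and reverse replicates of the filtered median high-probe/low-probe MS1 peptide ratio, capped at 20.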

Chain of UniProt Q9UHN6 (Q9UHN6 whole entry): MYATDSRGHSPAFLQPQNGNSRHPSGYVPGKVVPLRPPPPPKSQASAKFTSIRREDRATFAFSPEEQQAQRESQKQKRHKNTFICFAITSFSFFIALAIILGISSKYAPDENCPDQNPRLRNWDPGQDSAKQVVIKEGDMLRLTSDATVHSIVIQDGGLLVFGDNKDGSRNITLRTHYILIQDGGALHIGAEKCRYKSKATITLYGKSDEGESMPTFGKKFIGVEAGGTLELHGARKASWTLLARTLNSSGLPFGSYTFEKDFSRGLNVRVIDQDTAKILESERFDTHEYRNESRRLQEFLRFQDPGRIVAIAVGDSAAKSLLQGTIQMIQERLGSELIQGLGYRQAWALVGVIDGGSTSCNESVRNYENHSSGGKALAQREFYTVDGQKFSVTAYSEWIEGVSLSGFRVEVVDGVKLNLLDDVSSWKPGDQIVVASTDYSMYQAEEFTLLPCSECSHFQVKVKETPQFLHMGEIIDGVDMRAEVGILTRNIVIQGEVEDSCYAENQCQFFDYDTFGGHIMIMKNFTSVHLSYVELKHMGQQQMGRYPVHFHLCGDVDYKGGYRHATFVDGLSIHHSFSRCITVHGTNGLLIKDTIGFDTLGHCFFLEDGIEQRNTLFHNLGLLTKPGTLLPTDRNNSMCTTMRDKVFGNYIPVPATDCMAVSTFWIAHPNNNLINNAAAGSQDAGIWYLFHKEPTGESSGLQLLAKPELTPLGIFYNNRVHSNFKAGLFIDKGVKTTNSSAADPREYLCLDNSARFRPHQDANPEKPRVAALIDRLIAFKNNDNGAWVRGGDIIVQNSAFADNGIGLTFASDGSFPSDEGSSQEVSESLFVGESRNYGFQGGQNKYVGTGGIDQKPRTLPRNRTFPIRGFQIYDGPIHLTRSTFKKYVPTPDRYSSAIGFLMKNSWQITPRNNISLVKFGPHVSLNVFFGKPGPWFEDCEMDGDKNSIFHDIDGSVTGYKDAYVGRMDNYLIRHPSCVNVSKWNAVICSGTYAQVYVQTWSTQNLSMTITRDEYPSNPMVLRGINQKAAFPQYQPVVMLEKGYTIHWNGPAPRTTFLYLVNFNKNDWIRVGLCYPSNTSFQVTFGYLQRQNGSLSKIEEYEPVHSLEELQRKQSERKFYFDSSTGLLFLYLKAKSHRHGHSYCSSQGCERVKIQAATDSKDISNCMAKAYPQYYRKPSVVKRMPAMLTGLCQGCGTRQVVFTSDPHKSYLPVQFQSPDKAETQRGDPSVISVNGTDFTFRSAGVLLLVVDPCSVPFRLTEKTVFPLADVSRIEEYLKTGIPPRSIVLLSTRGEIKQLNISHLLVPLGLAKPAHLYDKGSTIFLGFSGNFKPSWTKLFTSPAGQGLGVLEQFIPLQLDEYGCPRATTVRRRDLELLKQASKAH
Chain of UniProt P26006 (P26006 whole entry): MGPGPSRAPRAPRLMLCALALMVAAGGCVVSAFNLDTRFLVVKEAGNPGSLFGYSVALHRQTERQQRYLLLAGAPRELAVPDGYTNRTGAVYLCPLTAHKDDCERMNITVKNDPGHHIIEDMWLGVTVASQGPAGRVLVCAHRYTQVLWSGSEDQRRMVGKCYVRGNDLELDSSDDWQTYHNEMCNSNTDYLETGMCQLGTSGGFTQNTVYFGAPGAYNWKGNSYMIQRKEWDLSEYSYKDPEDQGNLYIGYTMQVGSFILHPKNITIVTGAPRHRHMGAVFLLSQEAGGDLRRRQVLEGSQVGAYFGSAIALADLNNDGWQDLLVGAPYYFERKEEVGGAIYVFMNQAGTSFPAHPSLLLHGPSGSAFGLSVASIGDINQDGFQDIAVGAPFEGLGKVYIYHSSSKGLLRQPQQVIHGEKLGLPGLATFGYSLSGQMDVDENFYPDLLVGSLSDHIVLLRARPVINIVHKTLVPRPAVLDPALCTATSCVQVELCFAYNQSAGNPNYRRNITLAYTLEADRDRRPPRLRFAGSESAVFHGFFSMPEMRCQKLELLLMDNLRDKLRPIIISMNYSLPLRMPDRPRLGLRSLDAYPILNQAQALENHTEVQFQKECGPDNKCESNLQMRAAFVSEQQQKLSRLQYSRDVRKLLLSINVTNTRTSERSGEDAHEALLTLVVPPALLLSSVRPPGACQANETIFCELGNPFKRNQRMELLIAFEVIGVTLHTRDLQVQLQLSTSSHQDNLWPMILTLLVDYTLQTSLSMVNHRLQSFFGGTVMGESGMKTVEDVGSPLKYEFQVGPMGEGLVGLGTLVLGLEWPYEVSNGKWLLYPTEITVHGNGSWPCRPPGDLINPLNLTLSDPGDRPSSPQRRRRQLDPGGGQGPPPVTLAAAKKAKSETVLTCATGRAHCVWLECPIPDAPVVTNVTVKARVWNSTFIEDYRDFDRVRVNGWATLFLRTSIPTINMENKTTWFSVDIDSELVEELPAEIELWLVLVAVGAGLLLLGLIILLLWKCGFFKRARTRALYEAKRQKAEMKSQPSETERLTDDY
Chain of UniProt Q6EMK4 (Q6EMK4 whole entry, looked up): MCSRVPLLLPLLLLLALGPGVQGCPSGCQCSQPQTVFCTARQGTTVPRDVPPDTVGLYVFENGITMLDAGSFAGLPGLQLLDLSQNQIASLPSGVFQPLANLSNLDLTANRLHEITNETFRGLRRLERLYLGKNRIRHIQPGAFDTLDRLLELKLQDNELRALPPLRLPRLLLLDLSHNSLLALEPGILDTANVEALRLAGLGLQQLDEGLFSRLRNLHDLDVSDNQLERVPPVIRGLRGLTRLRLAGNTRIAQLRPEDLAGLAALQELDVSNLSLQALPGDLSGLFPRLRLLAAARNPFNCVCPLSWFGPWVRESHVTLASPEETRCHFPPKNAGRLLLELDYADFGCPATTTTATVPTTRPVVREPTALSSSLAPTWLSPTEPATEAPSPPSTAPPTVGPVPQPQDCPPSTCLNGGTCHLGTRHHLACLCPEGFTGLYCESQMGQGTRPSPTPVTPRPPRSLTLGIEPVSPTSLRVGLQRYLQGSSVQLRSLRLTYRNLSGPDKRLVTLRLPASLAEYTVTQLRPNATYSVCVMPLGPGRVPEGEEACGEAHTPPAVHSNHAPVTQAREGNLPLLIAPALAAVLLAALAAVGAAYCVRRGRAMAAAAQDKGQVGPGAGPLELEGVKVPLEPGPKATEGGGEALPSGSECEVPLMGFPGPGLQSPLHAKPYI
Chain of UniProt P04920 (P04920 whole entry): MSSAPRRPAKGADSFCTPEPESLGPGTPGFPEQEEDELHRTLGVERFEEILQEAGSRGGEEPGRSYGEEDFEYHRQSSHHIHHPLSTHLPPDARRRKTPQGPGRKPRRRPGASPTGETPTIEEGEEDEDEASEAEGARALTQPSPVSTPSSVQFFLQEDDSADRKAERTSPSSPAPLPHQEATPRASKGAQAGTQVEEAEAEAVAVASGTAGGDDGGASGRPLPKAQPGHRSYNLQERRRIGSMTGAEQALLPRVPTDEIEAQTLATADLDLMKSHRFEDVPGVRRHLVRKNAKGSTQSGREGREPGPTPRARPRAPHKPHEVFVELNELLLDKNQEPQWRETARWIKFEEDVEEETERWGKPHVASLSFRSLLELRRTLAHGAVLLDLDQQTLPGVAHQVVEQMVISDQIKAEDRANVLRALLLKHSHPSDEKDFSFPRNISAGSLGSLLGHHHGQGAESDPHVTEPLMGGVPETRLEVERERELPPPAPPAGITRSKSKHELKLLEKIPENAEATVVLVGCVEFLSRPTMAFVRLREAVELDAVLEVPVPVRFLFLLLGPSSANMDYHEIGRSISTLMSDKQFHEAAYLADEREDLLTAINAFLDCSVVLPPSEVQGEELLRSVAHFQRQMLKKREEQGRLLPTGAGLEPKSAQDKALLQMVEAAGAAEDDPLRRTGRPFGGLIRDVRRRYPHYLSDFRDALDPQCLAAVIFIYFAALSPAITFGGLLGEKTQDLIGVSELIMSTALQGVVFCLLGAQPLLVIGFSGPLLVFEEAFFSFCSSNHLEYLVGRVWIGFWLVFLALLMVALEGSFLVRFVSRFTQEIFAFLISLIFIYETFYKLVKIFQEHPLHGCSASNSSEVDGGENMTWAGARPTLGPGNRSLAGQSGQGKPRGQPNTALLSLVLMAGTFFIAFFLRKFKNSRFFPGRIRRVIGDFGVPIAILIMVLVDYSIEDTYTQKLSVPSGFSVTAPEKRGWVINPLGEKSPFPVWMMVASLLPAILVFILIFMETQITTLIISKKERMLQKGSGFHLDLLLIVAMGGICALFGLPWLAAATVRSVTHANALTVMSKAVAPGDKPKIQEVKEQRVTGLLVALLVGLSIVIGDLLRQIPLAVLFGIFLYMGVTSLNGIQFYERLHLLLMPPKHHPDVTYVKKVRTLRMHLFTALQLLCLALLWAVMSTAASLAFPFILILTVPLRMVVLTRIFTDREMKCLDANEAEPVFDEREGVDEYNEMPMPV
Chain of UniProt Q7Z3B1 (Q7Z3B1 whole entry, looked up): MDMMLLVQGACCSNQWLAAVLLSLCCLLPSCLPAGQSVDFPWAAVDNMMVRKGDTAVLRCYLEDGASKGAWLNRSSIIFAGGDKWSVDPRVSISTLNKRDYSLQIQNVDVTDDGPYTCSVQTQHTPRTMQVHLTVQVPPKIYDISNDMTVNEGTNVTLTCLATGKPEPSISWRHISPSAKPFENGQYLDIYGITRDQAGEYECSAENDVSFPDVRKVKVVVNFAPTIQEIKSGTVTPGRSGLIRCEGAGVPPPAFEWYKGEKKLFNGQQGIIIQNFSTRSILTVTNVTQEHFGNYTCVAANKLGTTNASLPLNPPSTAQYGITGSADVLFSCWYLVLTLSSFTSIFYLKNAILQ
Chain of UniProt P07910 (P07910 whole entry): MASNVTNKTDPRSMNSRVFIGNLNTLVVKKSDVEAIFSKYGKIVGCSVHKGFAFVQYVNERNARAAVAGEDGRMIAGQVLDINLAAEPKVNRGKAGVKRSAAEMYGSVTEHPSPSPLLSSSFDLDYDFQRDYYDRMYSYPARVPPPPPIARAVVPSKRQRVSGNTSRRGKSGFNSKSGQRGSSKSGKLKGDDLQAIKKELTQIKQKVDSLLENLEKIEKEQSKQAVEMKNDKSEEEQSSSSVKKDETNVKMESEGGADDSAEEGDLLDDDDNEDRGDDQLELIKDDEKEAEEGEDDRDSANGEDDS

Target | lysine labeling ratio R10:1
UniProt Q15149 (lysine site: K3476) | 1.8 (active)
EPRS (lysine site: K328) (UniProt P07814) | 1.73 (active)
LAMB2 (lysine site: K1720) (UniProt P55268) | 5.02
PTPRF (lysine site: K204) (UniProt P10586) | 4.93
IQGAP1 (lysine site: K1389) (UniProt P46940) | 5.25
RPL10A (lysine site: K196) (UniProt P62906) | 2.81
XRCC6 (lysine site: K317) (UniProt P12956) | 3.53
LNPEP (lysine site: K626) (UniProt Q9UIQ6) | 0.72 (active)
UniProt Q9UHN6 (lysine site: K1262) | 2.6
ACOT7 (lysine site: K198) (UniProt O00154) | 2.95
SLC25A13 (lysine site: K487) (UniProt Q9UJS0) | 4.12
VASN (lysine site: K506) (UniProt Q6EMK4) | 5.1
SPTAN1 (lysine site: K241) (UniProt Q13813) | 7.04
UniProt Q14574 (lysine site: K281) | 1.99 (active)
UniProt Q9BTX1 (lysine site: K628) | 5.32
INSR (lysine site: K476) (UniProt P06213) | 1.75 (active)
UniProt Q9UHN6 (lysine site: K767) | 3.26
NEGR1 (lysine site: K180) (UniProt Q7Z3B1) | 1.72 (active)
UniProt P60866 (lysine site: K67) | 2
IGF2R (lysine site: K808) (UniProt P11717) | 5.23

Target | lysine labeling ratio R10:1
TLN1 (lysine site: K428) (UniProt Q9Y490) | 2.34
HM13 (lysine site: K61) (UniProt Q8TCT9) | 1.69 (active)
AGRN (lysine site: K1589) (UniProt O00468) | 5.07
VIM (lysine site: K313) (UniProt P08670) | 10.6
CD109 (lysine site: K127) (UniProt Q6YHK3) | 12
UniProt Q9UHN6 (lysine site: K856) | 0.771 (active)
UGT8 (lysine site: K195) (UniProt Q16880) | 1.49 (active)
UniProt P62829 (lysine site: K123) | 0.877 (active)
ROR2 (lysine site: K285) (UniProt Q01974) | 3.36
G6PD (lysine site: K171) (UniProt P11413) | 6.51
ITGA3 (lysine site: K638) (UniProt P26006) | 5.04
MYH9 (lysine site: K1459) (UniProt P35579) | 1.3 (active)
THBS1 (lysine site: K430) (UniProt P07996) | 3.67
GPC1 (lysine site: K42) (UniProt P35052) | 2.38
CHMP2A (lysine site: K64) (UniProt O43633) | 5.72
SLC4A2 (lysine site: K975) (UniProt P04920) | 2.29
GANAB (lysine site: K491) (UniProt Q14697) | 1.12 (active)
TXLNA (lysine site: K256) (UniProt P40222) | 3.67
HNRNPC (lysine site: K176) (UniProt P07910) | 3.1
ITGA3 (lysine site: K897) (UniProt P26006) | 1.68 (active)

— the supplement of paper PMC11001985
